{"source": "the supplement of paper PMC7411640", "note": "Where a name gives a salt, the structure may show the parent alone."}
{"test_system": "MDA-MB-468", "assay": "phospho-S6 immunofluorescence (DAPI-normalised), per-plate z-score; higher = higher phospho-S6 signal (less pathway suppression)", "conditions": "co-treatment: GDC0941 450 nM; 24 h", "method": "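GPCR-targeted compound library (MedChemExpress HY-L006) tested on MDA-MB-468 PTEN-null TNBC cells in 384-well plates at 0.1, 1 or 10 uM, combined with vehicle, GDC0941 450 nM or lapatinib 1 uM, for 24 h. Phospho-S6 (S240/244) immunofluorescence normalised to DAPI and expressed as a per-plate z-score; values are the mean of biological triplicates.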"}
{"smiles": "CCOC(=O)c1ccc(-n2cc(Cc3cnc(OCC)nc3)c(=O)nc2SCc2ccc(F)cc2)cc1", "note": "(compound 10 µM)", "phospho-S6 immunofluorescence (z-score)": -3.26}
{"smiles": "O=C(c1ccc(F)cc1)N1CCC[C@H](c2nc(-c3ccc(F)cc3)no2)C1", "note": "(compound 10 µM)", "phospho-S6 immunofluorescence (z-score)": -2.64}
{"smiles": "NC1=NCC2c3ccccc3Cc3ccccc3N12", "note": "(stereo not drawn) [Epinastine] (compound 10 µM)", "phospho-S6 immunofluorescence (z-score)": -0.05}
{"smiles": "C=CCN1CCCC1CNC(=O)c1cc(S(N)(=O)=O)cc(OC)c1OC", "note": "(stereo not drawn) [Veralipride] (compound 10 µM)", "phospho-S6 immunofluorescence (z-score)": -0.02}
{"smiles": "CCCN(CCC)CCc1cccc2c1CC(=O)N2", "note": "[Ropinirole (hydrochloride)] (compound 10 µM)", "phospho-S6 immunofluorescence (z-score)": 0.64}
{"smiles": "O=C(Nc1cccc2c(=O)cc(-c3nnn[nH]3)oc12)c1ccc(OCCCCc2ccccc2)cc1", "note": "[Pranlukast (hemihydrate)] (compound 10 µM)", "phospho-S6 immunofluorescence (z-score)": 1.61}
{"smiles": "COc1nc(C)cnc1NS(=O)(=O)c1cccnc1-c1ccc(-c2nnco2)cc1", "note": "[Zibotentan] (compound 10 µM)", "phospho-S6 immunofluorescence (z-score)": -2.05}
{"smiles": "Clc1ccc2nsnc2c1NC1=NCCN1", "note": "[Tizanidine (hydrochloride)] (compound 10 µM)", "phospho-S6 immunofluorescence (z-score)": 1.42}
{"smiles": "CN1[C@@H]2CC[C@H]1C[C@@H](OC(=O)c1c[nH]c3ccccc13)C2", "note": "[Tropisetron (Hydrochloride)] (compound 10 µM)", "phospho-S6 immunofluorescence (z-score)": 0.95}
{"smiles": "O=C(NC(Cc1cc(=O)[nH]c2ccccc12)C(=O)O)c1ccc(Cl)cc1", "note": "(stereo not drawn) [Rebamipide] (compound 10 µM)", "phospho-S6 immunofluorescence (z-score)": 0.69}
{"smiles": "CNS(=O)(=O)Cc1ccc2[nH]cc(CCN(C)C)c2c1", "note": "[Sumatriptan (succinate)] (compound 10 µM)", "phospho-S6 immunofluorescence (z-score)": 0.01}
{"smiles": "COc1ccccc1Oc1c(NS(=O)(=O)c2ccc(C)cn2)nc(-c2ccncc2)nc1OC", "note": "[Avosentan] (compound 10 µM)", "phospho-S6 immunofluorescence (z-score)": -0.03}
{"smiles": "COc1cccc(CCc2ccccc2OCC(CN(C)C)OC(=O)CCC(=O)O)c1", "note": "(stereo not drawn) [Sarpogrelate (hydrochloride)] (compound 10 µM)", "phospho-S6 immunofluorescence (z-score)": 0.63}
{"smiles": "O=C(CCCN1CCC(O)(c2ccc(Cl)cc2)CC1)c1ccc(F)cc1", "note": "[Haloperidol] (compound 10 µM)", "phospho-S6 immunofluorescence (z-score)": 1.78}
{"smiles": "CCOc1cc(N)c(Cl)cc1C(=O)NCC1CN(Cc2ccc(F)cc2)CCO1", "note": "(stereo not drawn) [Mosapride (citrate)] (compound 10 µM)", "phospho-S6 immunofluorescence (z-score)": 0.76}
{"smiles": "CC(C)(Cc1ccc2ccccc2c1)NC[C@@H](O)COc1cccc(Cl)c1C#N", "note": "[NPS-2143 (hydrochloride)] (compound 10 µM)", "phospho-S6 immunofluorescence (z-score)": -6}
{"smiles": "CN(C)[C@@H]1CCc2[nH]c3ccc(NC(=O)c4ccc(F)cc4)cc3c2C1", "note": "(compound 10 µM)", "phospho-S6 immunofluorescence (z-score)": 0.67}
{"smiles": "NCCc1c[nH]cn1", "note": "[Histamine] (compound 10 µM)", "phospho-S6 immunofluorescence (z-score)": 0}
{"smiles": "CCCCC[C@H](O)/C=C/[C@H]1[C@H](O)CC(=O)[C@@H]1CCCCCCC(=O)O", "note": "[Prostaglandin E1] (compound 10 µM)", "phospho-S6 immunofluorescence (z-score)": -0.04}
{"smiles": "CSc1ccc2c(c1)N(CCC1CCCCN1C)c1ccccc1S2", "note": "(stereo not drawn) [Thioridazine (hydrochloride)] (compound 10 µM)", "phospho-S6 immunofluorescence (z-score)": -5.09}
{"smiles": "Cc1c(Cc2ccc3ccccc3n2)c2cc(F)ccc2n1CC(=O)O", "note": "(compound 10 µM)", "phospho-S6 immunofluorescence (z-score)": 0}
{"smiles": "CCCCc1nc(Cl)c(CO)n1Cc1ccc(-c2ccccc2-c2nnn[nH]2)cc1", "note": "[Losartan (potassium)] (compound 10 µM)", "phospho-S6 immunofluorescence (z-score)": 0.74}
{"smiles": "O=C(COc1ccc(C(=O)c2ccccc2)cc1)NC1CCN(Cc2ccccc2)CC1", "note": "[AdipoRon] (compound 10 µM)", "phospho-S6 immunofluorescence (z-score)": -4.84}
{"smiles": "COc1ccc2ccc(=O)oc2c1CC=C(C)C", "note": "[Osthole] (compound 10 µM)", "phospho-S6 immunofluorescence (z-score)": 0.06}
{"smiles": "CCOC(=O)N[C@@H]1CC[C@@H]2[C@@H](C1)C[C@H]1C(=O)O[C@H](C)[C@H]1[C@H]2/C=C/c1ccc(-c2cccc(F)c2)cn1", "note": "[Vorapaxar] (compound 10 µM)", "phospho-S6 immunofluorescence (z-score)": -5.92}
{"smiles": "COc1ccc(C2CC(c3ccccc3)=NN2c2ccc(S(N)(=O)=O)cc2)cc1", "note": "(stereo not drawn) (compound 10 µM)", "phospho-S6 immunofluorescence (z-score)": -3.22}
{"smiles": "CCCN(CCc1cccs1)C1CCc2c(O)cccc2C1", "note": "(racemic) [rac-Rotigotine (Hydrochloride)] (compound 10 µM)", "phospho-S6 immunofluorescence (z-score)": -0.62}
{"smiles": "Cc1cc(NC(=O)Nc2ccc(N(C)C)cc2)c2cc(F)cc(F)c2n1", "note": "(compound 10 µM)", "phospho-S6 immunofluorescence (z-score)": -2.07}
